High-throughput results from PubChem BioAssay.
RORg inh – blocks mouse ROR gamma transcriptional activity; P51450; Drosophila S2 Gal4-RORgamma UAS-luciferase reporter, 20 h; Potency, µM (series often up to 53.6 µM), for inactives: at the top dose activity change, negative = inhibition, usual class: inhibitors; 310,000 tested, 5.4% active; note: nearly all actives have a fitted effect of over 60% in size
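Stable Schneider cell line, Gal4 DNA-binding domain fused to ROR gamma, UAS-luciferase. Cmpd 1 hr RT → CuSO4 700 uM final → 20 hr RT → luciferase reagent 10 min → luminescence.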
Luc counter – blocks Kinase-Glo luciferase, a counter-screen artifact. Q27757. Kinase-Glo luciferase, ATP luminescence, 8 min. Potency, µM (titrated, usually from 38.3 µM), for inactives: top-dose activity change, negative = inhibition, actives largely listed as inhibitors. 200,000 tested, 0.28% active; note: nearly all actives have a fitted effect of over 60% in size
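Recombinant Kinase-Glo luciferase, 10 uM ATP (linear range), luciferin; imidazole pH 7.2 / KCl / MgCl2 / Tween / BSA buffer; 8 min RT; luminescence.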
VP16 counter – counter-screen for ROR gamma inhibitors: Gal4-VP16 reporter; Drosophila S2 Gal4-VP16 UAS-luciferase, luminescence, 20 h; Potency, µM (highest dose often 53.6 µM), for the others: at the highest dose activity, negative = inhibition, usual class: inhibitors; 310,000 tested, 3.5% active; AID 2546;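 note: Gal4-VP16 expression switched on by copper sulfate through the metallothionein promoter; nearly all actives have a fitted effect of over 50% in size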
Starred values were filed as active, the others as inactive; ? = inconclusive; . = not tested or not shown; [ ] = remark or other dose. Most compounds without a hit are left out; they make up all but 6.4% or so of the library. Calls come from the whole dose curve; as a rule, active = well fitted curve in the direction sought with a large enough effect; inconclusive = small, poorly fitted or top-dose-only effect, or another doubt; inactive = no such curve, though single readings can be large; an effect the other way counts as inactive or inconclusive. % is set by controls: 0 for no effect and ±100 for the full control effect; potency is the fitted concentration of half-maximal effect.

SMILES | RORg inh | Luc counter | VP16 counter
CC(C)(C)C(=O)NC(=S)Nc1sc2c(c1C#N)CCCCC2 | 7.1µM* | 1% | 14µM*
NC(CS)C(=O)O (centres undefined) | -18%[10 µM] | . | -3%
Cn1c(=NC(=O)c2ccccc2[N+](=O)[O-])sc2cccc(F)c21 | 3% | . | 15%
O=C1C(=O)c2ccccc2C(O)=C1C(CCc1ccccc1)C1=C(O)c2ccccc2C(=O)C1=O | . | -24%[7.66 µM] | .
C/C(=N/NC(=O)CN(c1ccccc1)S(=O)(=O)c1ccccc1)c1ccccc1O | 0.71µM* | . | 0.79µM*
CCN(C(=O)CSc1ncccn1)C1CCS(=O)(=O)C1 (centres undefined) | -3% | . | -10%
CCCn1c(C)nc2c(NCCN3CCCCC3)nc(C)nc21 | -1% | -1% | -4%
Cc1ccc(NC(=O)c2c(C)nc3ccccn23)cc1C | 21% | -3% | 0%
COc1ccc(-c2cc(=O)c3c(O)c(OC)c(OC)c(OC)c3o2)cc1OC | -15% | 1% | -5%
COc1cccc(NC(=O)C2COc3ccccc3O2)c1 (centres undefined) | 10% | . | -10%
CCCCCCOc1ccc(/C=N/NC(=O)C2CC2)cc1 | -4% | . | 13%
Cc1ccccc1NC(=O)CN1C(=O)CSc2ccc(S(=O)(=O)N3CCCCC3)cc21 | -5% | . | 3%
CC(C)(CO)NC(=O)C(Cc1ccccc1)N1C(=O)c2ccccc2C1=O (centres undefined) | 15% | . | -2%
CN(C)c1ccc(/C=C(\C#N)c2ccccn2)cc1 | 7.1µM* | 7.9µM* | 7.9µM*
CC(=O)Nc1ccc(Nc2nc(C)c([N+](=O)[O-])c(Nc3ccccc3)n2)cc1 | ? | -1% | 13µM*
CC(OC(=O)CCCc1nc2ccccc2s1)C(=O)NC(N)=O (centres undefined) | -34% | . | ?
Cc1cccc(NC(=S)NC2CCCCCC2)c1C | 3.2µM* | -2% | 7.1µM*
CC(=N\NC(=O)c1ccccc1)/C(=N/O)C(=O)Nc1ccccc1 | 5µM* | . | ?
CC(C)[C@H](N)C(=O)N[C@@H](CCC(N)=O)C(=O)NCC(=O)N[C@@H](CCC(=O)O)C(=O)N[C@@H](CCC(=O)O)C(=O)N[C@@H](CO)C(=O)N[C@@H](CC(N)=O)C(=O)N[C@@H](CC(=O)O)C(=O)N[C@@H](CCCCN)C(=O)O | 0% | . | -4%
CC(=O)c1c(C)[nH]c(C(=O)OCC(=O)Nc2cc(Cl)ccc2[N+](=O)[O-])c1C | ? | . | 16µM*
O=C(CNS(=O)(=O)c1ccc(Br)s1)Nc1ccc2c(c1)OCCO2 | 36% | 0% | 1%
COc1ccccc1CNC(=S)Nc1ccc(F)cc1 | 7.9µM* | . | 6.3µM*
C/C(=N/NC(=O)c1cc2ccccc2cc1O)C1C(=O)c2ccccc2C1=O | ? | -6% | 18µM*
O=C(O)c1ccc(Cl)c(S(=O)(=O)Nc2ccccc2)c1 | . | -2% | .
COc1cccc(-c2ccc(SCC(=O)NC3CCCC3)nn2)c1 | 2% | . | 9%
SMILES | RORg inh | Luc counter | VP16 counter
CC(C)(C)c1ccc(C(CC(=O)O)NC(=O)C23CC4CC(CC(C4)C2)C3)cc1 (centres undefined) | -17% | . | -4%
O=C(N/N=C/c1c(O)ccc2ccccc12)c1cccc(C(F)(F)F)c1 | 3.2µM* | 4% | 5µM*
COc1cc(/C=N/NC(=O)c2cc(C3CC3)[nH]n2)cc(OC)c1OC | -14% | . | -7%
Fc1ccc(NC(=S)N/N=C/c2ccc(F)c(F)c2)c(F)c1 | 1.1µM* | 1% | 2.5µM*
COc1ccc(OC2C=CC(C#Cc3ccccc3)OC2CO)cc1 (centres undefined) | -7%[10 µM] | . | 11%[10 µM]
COc1ccc(S(=O)(=O)NNC(=O)C23CC4CC(CC(C4)C2)C3)cc1 | -6% | . | -14%
COc1ccc(C(=O)Nn2c(SCC(=O)N3CCC(C)CC3)nc3ccccc3c2=O)cc1 | 10µM* | 13µM* | 10µM*
C=C1CCN(C(Cc2ccccc2)C(=O)Nc2ccc(OC)cc2)S(=O)(=O)c2ccccc21 (centres undefined) | -30% | . | -6%
CCCC(=O)Nc1ccc(NC(=O)C23CC4CC(CC(C4)C2)C3)cn1 | ? | 1% | 5%
COCCNC(=O)/C(C#N)=C/C=C/c1ccccc1[N+](=O)[O-] | 13µM* | 3% | -16%
CC1CCCC(NC(=O)CSC2CCCCC2)C1C (centres undefined) | 10% | 0% | ?
CC1CCN(C(=O)c2ccc(NC(=O)c3cccs3)cc2)CC1 | 44% | . | -3%
COc1cccc(CNC(=O)CCCc2c[nH]c3ccccc23)c1 | 15% | . | -2%
CSc1cccc(CN(C)C(=O)C2CCC(=O)N(CCCN3CCCC3=O)C2)c1 (centres undefined) | -18% | . | 8%
O=[N+]([O-])c1ccc(OCCO)nc1 | -8% | . | -4%
